Laboratory results from PubChem BioAssay (NCATS).
Results filed as inconclusive are left out. Activity calls are given as the source filed them. Calls follow the shape of the dose curve; as a rule, active = well fitted cell-killing curve with a large enough effect; inconclusive = small, poorly fitted or top-dose-only effect; inactive = flat fitted curve, though single readings scatter.

Test: Cellular viability qHTS for adrenocortical cancer (ACC) cell line NCI-H295R (AID 1963990); also: nearly all actives have a fitted effect of over 60% in size
Details: CellTiter-Glo ATP luminescence, 48 h; series mostly up to 46.1 µM; activity change, negative = viability loss: at the top concentration
Source text: PI: Naris Nilubol, MD Surgical Oncology Program, National Cancer Institute (NCI) National Institute of Health (NIH), Bethesda, Maryland Adrenocortical cancer (ACC) is a rare malignancy with poor survival outcomes and few treatment options. Currently, mitotane is the only FDA-approved therapy for ACC. Although adjuvant radiation therapy is rarely utilized, it has the potential to improve survival in select cases. Through a quantitative high-throughput drug screen (qHTS), we identified auranofin (AF), a thioredoxin reductase (TXNRD) inhibitor, as a promising candidate drug. This study aims to evaluate whether AF can enhance the efficacy of radiation therapy in the treatment of ACC. Two human ACC cell lines, SW-13 and NCI-H295R, were screened using the National Center for Advancing Translational Sciences (NCATS) Pharmaceutical Collection (NPC) and the Mechanism Interrogation PlatE (MIPE) library (~4,991 compounds). CellTiter-Glo (Cat # G7570, Promega, Madison, WI) was utilized to measure cell viability. Described herein are the results of the corresponding viability assay.
PROTOCOL TABLE (as described by Inglese J, Shamu CE and Guy RK. 2007) SEQUENCE No. (e.g., 1, 2, 3, etc.); […] (e.g., Cells, Incubation, Reagent, etc.); VALUE; DESCRIPTION. 1; Cells; 5 uL; white, solid-bottom, 1536-well tissue-culture treated plates. 2; Time; overnight culture at 37C with 5% CO2. 3; Compounds and control; 23 nL; Kalypsis pin tool (Wako USA) equipped with a 1536-well pin head to transfer to the assay plates. 4; Time; 48 hours; 37C with 5% CO2. 5; Reagent; 4 uL; CellTiter-Glo luminescent substrate mix. 6; Time; 20 min at room temperature. 7; Detection; Luminescence; ViewLux plate reader NOTES (numbers refer to Sequence numbers above) 1. NCI-H295R cells were harvested from a T175 flask and resuspended in ITS-supplemented DMEM serum-free medium at a concentration of 300 000 cells/mL. Then 5 uL of resuspended cells were dispensed into each well of white, solid-bottom, 1536-well tissue-culture-treated plates using a multidrop combi dispenser. The plates were covered with stainless steel gasket lids. 2-3. The plates were cultured overnight at 37C with 5% CO2. Twenty-three nL of compounds (eight selected concentrations from the NPC / MIPE) or positive control (10 mM stock of bortezomib) in DMSO was transferred to each well of the assay plate using a pin tool (Kalypsys, San Diego, CA, USA). The final concentration of the compounds in the 5 uL assay volume ranged from 0.5 nM to 46 uM. 4-6. After 48 hours of incubation at 37C and 5% CO2, 4 uL of CellTilter-Glo luminescent substrate mix (Promega, Madison, WI, USA) was added to each well. Then the plates were incubated for 20 minutes at room temperature. 7. After incubation, luminescence was measured using a ViewLux plate reader (PerkinElmer, Waltham, MA, USA) with a clear filter was used to measure the number of metabolically competent cells. To determine compound activity in the qHTS assay, the titration-response data for each sample was plotted and modeled by a four-parameter logistic fit yielding IC50 and efficacy (maximal response) values. Raw plate reads for each titration point were normalized relative to positive control ([…], 100% inhibition) and DMSO-only wells (basal, 0%). REFERENCES: Inglese J, Shamu CE and Guy RK, Reporting data from high throughput screening of small molecule libraries, Nature Chemical Biology, 2007, 3(8): 438-441. doi.org/10.1038/nchembio0807-438.

SMILES | activity change, negative = viability loss | Potency
NS(=O)(=O)c1cc(C(=O)NN2C[C@H]3[C@H]4CCC(C4)[C@H]3C2)ccc1Cl | 29.1% (inactive) | 
Cn1cc(CNCC2CCN(c3ncc(C(=O)NO)cn3)CC2)c2ccccc21 |  | 0.794 µM (active)
C[C@@H](OC[C@@]1(c2ccccc2)CC[C@]2(CCC(=O)N2)CN1)c1cc(C(F)(F)F)cc(C(F)(F)F)c1 |  | 25.1 µM (active)
CN1CCN(C2CCC(n3cc(-c4ccc(Oc5ccccc5)cc4)c4c(N)ncnc43)CC2)CC1 (stereo not given) |  | 7.08 µM (active)
O=C(O)c1cc(=O)c2c(OCC(O)COc3cccc4oc(C(=O)O)cc(=O)c34)cccc2o1 |  | inactive
COc1nc(C)cnc1NS(=O)(=O)c1cccnc1-c1ccc(-c2nnco2)cc1 | -4.18% (inactive) | 
CN1CCN(c2ccc(-c3cccc(CN4CCOCC4)c3)cc2NC(=O)c2c[nH]c(=O)cc2C(F)(F)F)CC1 | 0.341% [at 20 µM] (inactive) | 
CC(=O)OC[C@H]1O[C@@H](OC(C)=O)[C@H](OC(C)=O)[C@@H]1OC(C)=O | -5.51% (inactive) | 
NC12CC3CC(CC(C3)C1)C2 |  | inactive
CC[C@]12CCCN3CCc4c(n(c5ccccc45)[C@@](O)(C(=O)OC)C1)[C@@H]32 | -20.8% (inactive) | 
CCOC(=O)C1=C(C)NC2=C(C(=O)CC(C)(C)C2)C1c1ccc(-c2ccccc2)cc1 (stereo not given) |  | 10 µM (active)
Cc1cccc(C)c1NC(=O)c1ccccc1C(=O)O | 9.36% (inactive) | 
CCCCCCCCCCCCc1ccc(S(=O)(=O)Nc2nncs2)cc1 | 0.947% (inactive) | 
O=C(O)c1ccc(OCCN2CCCCC2)cc1 | -8.74% (inactive) | 
O=C(Nc1ccnc(NC(=O)C2CC2)c1)c1c(Cl)cccc1Cl |  | 11.2 µM (active)
O=C(O)[C@H](O)[C@@H](O)[C@H](O[C@@H]1O[C@H](CO)[C@H](O)[C@H](O)[C@H]1O)[C@H](O)CO | -7.46% (inactive) | 
CN(C)C/C=C/C(=O)Nc1cccc(C(=O)Nc2cccc(Nc3ncc(Cl)c(-c4c[nH]c5ccccc45)n3)c2)c1 |  | 1.12 µM (active)
CC(=O)OCC(=O)NCCCOc1cccc(CN2CCCCC2)c1 | -11.3% (inactive) | 
CC(=O)Nc1ccc(S(=O)(=O)Nc2ccc([N+](=O)[O-])cc2)cc1 | -8.53% (inactive) | 
O=C(CCCCCCCCC#CI)Oc1ccccc1 |  | 13 µM (active)

SMILES | activity change, negative = viability loss | Potency
Cc1cc(O)c(-c2ccc([C@@H](C)CN(C)C)cc2)c2c1[nH]c(=O)c1sccc12 |  | 0.251 µM (active)
COc1cc(-c2cc(-c3ccc(N4CCNCC4)cc3)cnc2C)cc(OC)c1OC | -29.3% (inactive) | 
CCCC(=O)Nc1ccc(O)c(C(C)=O)c1 | -14.2% (inactive) | 
CC1(C)CNc2cc(NC(=O)c3cccnc3NCc3ccncc3)ccc21 | -0.89% (inactive) | 
CC(=O)Oc1ccc(C2(c3ccc(OC(C)=O)cc3)C(=O)Nc3ccccc32)cc1 | -20.5% (inactive) | 
COc1ccc(-c2cc(=O)c3c(O)cc(O)cc3o2)cc1O | -16.1% (inactive) | 
CC(=O)CC/C=C(\C)CC/C=C(\C)CC/C=C(\C)CCC=C(C)C | 22.3% (inactive) | 
Nc1nc2c(ncn2CCC(CO)CO)c(=O)[nH]1 | -17.8% (inactive) | 
C[C@@H](O)[C@H]1C(=O)N2C(C(=O)O)=C(SCCN=CN)C[C@H]12 | -23.1% (inactive) | 
CN1CC[C@@H](NC(=O)Nc2ccc(C#N)cc2)C[C@@H]1c1nc2ccccc2[nH]1 | 6.73% (inactive) | 
CC(C)CNc1ccnc(NCc2csc(-c3ccccc3)n2)n1 |  | 11.2 µM (active)
CC(C)C[C@H](NC(=O)c1cc2ccccc2s1)C(=O)N1CCN(C(=O)[C@H](CO)NS(=O)(=O)c2ccc(Cl)cc2Cl)CC1 |  | 25.1 µM (active)
CC1=C(CC(=O)O)c2cc(F)ccc2C1=Cc1ccc(S(C)=O)cc1 (stereo not given) | -28.7% (inactive) | 
Cc1ccc(C(=O)Nc2ccc(S(=O)(=O)O)c3cc(S(=O)(=O)O)cc(S(=O)(=O)O)c23)cc1NC(=O)c1cccc(NC(=O)Nc2cccc(C(=O)Nc3cc(C(=O)Nc4ccc(S(=O)(=O)O)c5cc(S(=O)(=O)O)cc(S(=O)(=O)O)c45)ccc3C)c2)c1 |  | inactive
C#CCN(C)CC1=Cc2ccccc2Oc2ccccc21 | -26.4% (inactive) | 
CC(=O)OC[C@H]1O[C@@](COC(C)=O)(O[C@H]2O[C@H](COC(C)=O)[C@@H](OC(C)=O)[C@H](OC(C)=O)[C@H]2OC(C)=O)[C@@H](OC(C)=O)[C@@H]1OC(C)=O | 0.982% (inactive) | 
CNC(=O)c1ccccc1Nc1nc(Nc2ccc(N3CCOCC3)cc2OC)ncc1Cl |  | 0.631 µM (active)
O=c1ncn2nc(Sc3ccc(F)cc3F)ccc2c1-c1c(Cl)cccc1Cl | -8.85% (inactive) | 
NCC[C@H](O)C(=O)N[C@@H]1C[C@H](N)[C@@H](O[C@H]2O[C@H](CN)[C@@H](O)[C@H](O)[C@@H]2O)[C@H](O)[C@@H]1O[C@H]1O[C@H](CO)[C@@H](O)[C@H](N)[C@@H]1O | 7.11% [at 0.587 µM] (inactive) | 
OC1CCC(Oc2cccc3cnc(Nc4ccc5nc[nH]c5c4)nc23)CC1 (stereo not given) |  | 2.51 µM (active)
